# Laboratory results: PMC4336329 (PLoS ONE, 2015)
# About 14,000 (4.5%) of roughly 310,000 compounds showed an effect of 50% or more. The effect is printed as a negative number. The sample as a whole holds a higher share of strong results than the screen did.
# Biological target: human ether-à-go-go-related gene (hERG) potassium channel (human, UniProt Q12809)
# Experiment: primary screen, population patch clamp on CHO cells stably expressing hERG; higher = less effect of the substance
# 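Further: peak tail current of the secondary pulse compared with the same well before compound.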
# Chain of human ether-à-go-go-related gene (hERG) potassium channel (Q12809 whole entry, looked up): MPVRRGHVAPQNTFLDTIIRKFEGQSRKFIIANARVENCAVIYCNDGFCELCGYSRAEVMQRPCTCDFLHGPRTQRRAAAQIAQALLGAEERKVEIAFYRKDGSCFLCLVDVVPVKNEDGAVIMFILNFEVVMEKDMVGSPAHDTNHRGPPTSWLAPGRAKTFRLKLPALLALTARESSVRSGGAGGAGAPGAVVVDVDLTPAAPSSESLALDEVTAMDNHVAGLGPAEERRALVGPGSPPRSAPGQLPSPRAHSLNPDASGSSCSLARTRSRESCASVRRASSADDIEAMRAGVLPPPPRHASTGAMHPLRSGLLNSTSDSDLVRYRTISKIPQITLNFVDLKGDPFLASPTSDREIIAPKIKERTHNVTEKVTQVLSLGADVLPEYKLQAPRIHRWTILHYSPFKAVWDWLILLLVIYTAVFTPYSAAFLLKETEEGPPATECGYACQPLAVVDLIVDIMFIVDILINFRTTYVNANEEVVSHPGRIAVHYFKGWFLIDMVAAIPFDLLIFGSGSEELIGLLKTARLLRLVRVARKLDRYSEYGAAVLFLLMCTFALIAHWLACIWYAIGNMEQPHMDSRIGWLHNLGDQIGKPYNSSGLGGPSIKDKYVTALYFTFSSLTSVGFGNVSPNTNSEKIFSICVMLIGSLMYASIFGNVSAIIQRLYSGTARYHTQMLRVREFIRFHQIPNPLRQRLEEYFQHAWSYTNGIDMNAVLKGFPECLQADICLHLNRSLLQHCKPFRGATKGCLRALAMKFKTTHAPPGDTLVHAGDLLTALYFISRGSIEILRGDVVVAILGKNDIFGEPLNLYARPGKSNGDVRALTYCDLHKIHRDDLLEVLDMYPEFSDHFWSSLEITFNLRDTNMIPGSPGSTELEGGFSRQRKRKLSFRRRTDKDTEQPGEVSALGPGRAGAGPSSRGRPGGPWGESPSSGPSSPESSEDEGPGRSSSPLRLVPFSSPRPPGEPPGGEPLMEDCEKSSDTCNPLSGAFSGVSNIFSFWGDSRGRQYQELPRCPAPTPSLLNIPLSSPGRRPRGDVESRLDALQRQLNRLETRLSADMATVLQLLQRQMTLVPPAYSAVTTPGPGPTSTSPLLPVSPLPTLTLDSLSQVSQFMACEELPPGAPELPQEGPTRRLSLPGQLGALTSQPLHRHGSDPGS
row,SMILES,"hERG current change (%, negative = inhibition) at 10uM [%]"
1,CCC1=Nc2cc(C(=O)NCCN3CCOCC3)ccc2Sc2ccccc21,-15.3
2,O=S(=O)(Nc1cccnc1)c1cccc(C(F)(F)F)c1,-2.26
3,CC(OC(=O)c1ccc(O)cc1)C(=O)Nc1nc(-c2ccccc2)cs1 (stereo not shown),-17.8
4,Cc1cccnc1NC1=NCC(C)S1 (stereo not shown),3.1
5,CCN(CC)S(=O)(=O)c1ccc(C(=O)OCC(=O)NCCN2C(=O)CSC2=O)cc1,-14.4
6,CN(C)C1=NC[C@H](Cc2ccccc2)N1CCC1CCCC1,-43.5
7,COc1cccc(NC(=O)N(CCCN2CCOCC2)C(C)c2cc3ccccc3o2)c1 (stereo not shown),-62.5
8,CSc1ccc(CN(C)CCc2ccccn2)cc1.O=C(O)C(=O)O,-64.4
9,Cc1nc2ccc(NC(=O)c3cc(Cl)ccn3)cc2s1,17.4
10,COc1ccc(S(=O)(=O)N2CCN(Cc3ccccc3)CC2)cc1,-19.5
11,O=C(Nc1cc(Cl)cc(Cl)c1)c1cccc(OC(F)F)c1,-2.79
12,Cc1ccc(NS(=O)(=O)c2cccc(C(=O)NCC(c3ccco3)N3CCCC3)c2)cc1 (stereo not shown),-47.4
13,COc1ccccc1N=Nc1c(O)[nH]c2ccc(Br)cc12,14.2
14,O=C(c1cccnc1)c1ncc(C(F)(F)F)cc1Cl,-3.33
15,CCn1c(=O)cc(OCC(=O)NC(C)c2ccc3c(c2)OCCO3)c2ccccc21 (stereo not shown),-4.48
16,Cc1ccc(S(=O)(=O)N2CCCC(C(=O)N(Cc3cccs3)C3CC3)C2)cc1 (stereo not shown),-67.7
17,CCN(CC)C(=O)CSc1nnc(-c2ccccn2)n1-c1ccc(C)c(C)c1,-24.8
18,CC1CCCN(C(=O)CSc2nnc(-c3ccncc3)n2C)C1 (stereo not shown),45.9
19,O=P1(NCCCn2cc[n+](Cc3nc4ccccc4[nH]3)c2)C=C(c2ccccc2)OC(c2ccccc2)=C1.[Cl-],-63
20,CCn1cc(/C=C/c2cc[n+](C)cc2)c2ccccc21.[I-],-56.1
21,O=C(Nc1c(C(=O)c2ccccc2)oc2ccccc12)c1cc(-c2ccccc2O)n[nH]1,9.34

row,SMILES,"hERG current change (%, negative = inhibition) at 10uM [%]"
1,CC(C)CN1CCN(Cc2ccccc2C(F)(F)F)CC1CCO (stereo not shown),4.5
2,Cc1ccc(S(=O)(=O)N2N=C3CCCCC3C2(O)C(F)(F)F)cc1 (stereo not shown),4.99
3,Cc1ccc(OCCSc2nnc(-c3cccs3)n2C)cc1,-37
4,O=C(CO/N=C/c1ccccc1OC(F)F)NCc1cccs1,-12.9
5,O=C(O)/C=C\C(=O)O.c1ccc(C(OCCN2CCN(c3ncccn3)CC2)c2ccccc2)cc1,-65.9
6,N#Cc1nc(-c2cccc(Cl)c2)oc1N1CCC(C(N)=O)CC1,0.912
7,CC(C)n1ncc2c(C(=O)N3CCN(c4ccccc4)CC3)cc(-c3ccccc3)nc21,17.2
8,Cl.O=C(OCCN1CCCCC1)c1cccc(Cl)c1,-30.6
9,CCC(=O)NC(c1cccs1)c1cc([N+](=O)[O-])c2cccnc2c1O (stereo not shown),15
10,COc1ccc(C2=C(Nc3ccc(C)cc3)c3ccccc3C2=O)cc1,3.57
11,CCC(C)c1ccc(NC(=O)C2CC2)cc1 (stereo not shown),5.22
12,OCCC1CN(Cc2ccccn2)CCN1C1CCCC1 (stereo not shown),9.91
13,CC(C)C(c1nnnn1Cc1ccccc1)N1CCN(Cc2ccco2)CC1.Cl (stereo not shown),-32.1
14,O=C(COc1cccc(-n2cnnn2)c1)N1CCOCC1,2.13
15,Cn1c(=O)n(Cc2ccc(F)cc2)c(=O)c2c1nc1n2CCN1Cc1ccco1,-55.4
16,Cc1[nH]c2ccccc2c1/C=N/n1cnnc1,10.2
17,CC(C)N(CCCNC(=O)CC1Oc2ccccc2NC1=O)Cc1ccccc1 (stereo not shown),-26.3
18,CC(C)N(CCNC(=O)c1oc(=O)c2ccccc2c1-c1ccccc1)Cc1ccco1,-67.9
19,COc1ccc(-c2coc3c(CN4CCCCC4)c(O)c(CN4CCCCC4)c(O)c3c2=O)cc1,-79.2
20,O=C(CCN1C(=O)c2ccccc2S1(=O)=O)Nc1cccc2ccccc12,-5.33
21,C/C(=N\NC(=O)c1ccc(F)cc1)c1cccc(NC(=O)c2cccc(F)c2)c1,21.3

row,SMILES,"hERG current change (%, negative = inhibition) at 10uM [%]"
1,O=C(NCCCC1CCCC1)C1CCC(=O)N(Cc2ccc(Cl)cc2)C1 (stereo not shown),-61.4
2,CCn1ncc(S(=O)(=O)NCc2ccco2)c1C,-0.626
3,O=C1CSC(=S)N1Cc1cccnc1,-2.25
4,COc1ccc2nc(/C=N/NC(=O)CCCCCNC(=O)OC(C)(C)C)ccc2c1,-0.0758
5,CCOC(=O)N1CCN(C(=O)c2cc(-c3ccncc3)nc3ccccc23)CC1,-48.4
6,O=C(c1ccco1)N1CCN(C(=O)c2ccc(CS(=O)c3cccc(Cl)c3)o2)CC1 (stereo not shown),-14
7,O=C(c1ccco1)N1CCN(C(=O)c2cc(Cl)nc3ccccc23)CC1,-35.2
8,COc1ccc(OCC(=O)N2CCN(C(=O)COc3ccccc3)CC2)cc1,-47.5
9,O=S(=O)(/N=C(/NC(=S)Nc1ccccc1)c1ccccc1)c1ccc(Cl)cc1,18.9
10,CC(C)CCNC(=O)c1csc2c1CCCCC2,2.04
11,CCCN(CCC)CCCNC(=O)C(NS(=O)(=O)c1ccc2c(c1)CCC(=O)N2)c1ccccc1 (stereo not shown),20.5
12,Cc1cccc(NC(=O)CN2CCN(C(=O)COc3cccc(Br)c3)CC2)c1C,-70.4
13,Cc1c(CCOC(=O)c2cc([N+](=O)[O-])cc([N+](=O)[O-])c2)sc[n+]1CC(=O)c1ccccc1.[Cl-],5.96
14,Cc1ccc(C(=O)Nc2ccc(S(=O)(=O)Nc3ncccn3)cc2)cc1[N+](=O)[O-],13.4
15,Cc1ccccc1OCC(O)Cn1c(=N)n(Cc2ccccc2)c2ccccc21.Cl (stereo not shown),-73
16,O=C(NCc1ccc(Cl)s1)C1CCC(=O)N(CCc2cccc(F)c2)C1 (stereo not shown),-60.2
17,Cc1ccccc1N1C(=O)NC(=O)/C(=C\c2cc(C)n(C)c2C)C1=O,-3.79
18,Cc1ccc([N+](=O)[O-])cc1-c1ccc(/C=N/NC(=O)CN2CCOCC2)o1,-38.9
19,CC(=O)n1cc(N(C(=O)CCl)c2ccc(C)cc2)c2ccccc21,-5.35
20,COc1ccc(CNC(=O)c2ccc(CS(=O)Cc3cccc(Cl)c3)o2)cc1 (stereo not shown),-37.5
21,O=C(COc1cccnc1[N+](=O)[O-])N1N=C(c2ccc(Cl)cc2)CC1c1ccco1 (stereo not shown),16.9

row,SMILES,"hERG current change (%, negative = inhibition) at 10uM [%]"
1,Cc1ccc(S(=O)CCNC(=O)Cc2ccc(Cl)cc2)cc1 (stereo not shown),-8.83
2,O=C(c1ccc2c(c1)OCO2)C1CCCN(C(=O)C2CCOCC2)C1 (stereo not shown),7.74
3,Cc1cc(C)n(CC(=O)N2CCCC(N3CCN(c4ccc(F)cc4)CC3)C2)n1 (stereo not shown),-18.1
4,Nc1nc2ccccc2n1CCOc1ccc(F)cc1,-67.9
5,CCOC(=O)N1CCN(C(=O)CN(Cc2ccc(Cl)cc2)S(C)(=O)=O)CC1,-15.5
6,Cc1ccc(NC(=O)CCN2CCN(C/C=C/c3ccccc3)CC2)cc1C.Cl,-71.8
7,CCC12CN3CCN(CC(C3)C1O)C2 (stereo not shown),-6.76
8,COc1cc(C(=O)N2CCC(n3c(C)nc4cc(F)ccc43)CC2)cc(OC)c1OC,-8.07
9,O=C(C1CCC(=O)N(C2CCCC2)C1)N1CCN(c2ccc(Cl)cc2)CC1 (stereo not shown),-61
10,CCOc1ccccc1NS(=O)(=O)c1csc(C(N)=O)c1,11.7
11,Cl.Fc1ccc(C(OCCN2CCN(CCCc3ccccc3)CC2)c2ccc(F)cc2)cc1,-77.4
12,Cc1nc(-n2nnc3cc(C)c(C)cc32)c2c3c(sc2n1)CCCC3,-1.48
13,COc1cccc(-c2cc(C(=O)NN3CCOCC3)c3ccccc3n2)c1,-24.3
14,CC(C(=O)Nc1ccc(C#N)cc1)N(C)CC(=O)Nc1ccccc1Br (stereo not shown),-17
15,O=C(/C=C/c1ccc(F)cc1)NCCCn1ccnc1,-31.9
16,CC(C)CN1CCN(Cc2ccc(C#CC(C)(C)O)cc2)CC1CCO (stereo not shown),8.57
17,O=C(CCc1nnc2ccc(NCc3ccc(F)cc3)nn12)NC1CCCC1,-0.461
18,COc1ccc(CCC(=O)NCc2cn3ccccc3n2)cc1,-2.46
19,O=C(NCCO)c1cc([N+](=O)[O-])cc2c1C=Cc1ccccc1O2,-31.4
